Common to all, as to conditions: mRNA level, 48 h; actives raise or lower the signal
Read-out in experiment [1]: Lipoprotein lipase (LPL), LPL (gene 4023)
Description: LTEA_HepaRG_LPL: Life Technologies and Expression Analysis (LTEA) Assay for Lipoprotein lipase (LPL) using HepaRG (AID 2283515). The procedure, abridged:
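Differentiated HepaRG cells, plated 48 h, then exposed 48 h in serum-free induction medium to 8 concentrations (top 100 uM, half-log steps) in 0.5% DMSO, duplicate. LPL mRNA measured by qRT-PCR, normalized to ACTB, GAPDH and POLR2A.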

Read-out in experiment [2]: MicroRNA 122 (MIR122), gene 406906
Kind of experiment: LTEA_HepaRG_MIR122: Life Technologies and Expression Analysis (LTEA) Assay for MicroRNA 122 (MIR122) using HepaRG (AID 2283516). Further: the transcript read is the microRNA miR-122. The procedure, abridged:
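HepaRG plated 48 h, switched to serum-free induction medium, then treated in duplicate for 48 h (100 uM top, half-log steps, 0.5% DMSO vehicle). RNA isolated, qRT-PCR performed, concentration-response fitted both directions relative to DMSO.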

Read-out in experiment [3]: matrix metalloproteinase-10 (MMP10), MMP10 (gene 4319)
Description: LTEA_HepaRG_MMP10: Life Technologies and Expression Analysis (LTEA) Assay for matrix metalloproteinase-10 (MMP10) using HepaRG (AID 2283517). The procedure, abridged:
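Differentiated HepaRG cells in serum-free induction medium exposed 48 h in duplicate to 8-point half-log series up to 100 uM in 0.5% DMSO. mRNA quantified by qRT-PCR, normalised to ACTB, GAPDH, POLR2A; bidirectional fit versus DMSO.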

Read-out in experiment [4]: matrix metalloproteinase-3 (MMP3), MMP3 (gene 4314)
Kind of experiment: LTEA_HepaRG_MMP3: Life Technologies and Expression Analysis (LTEA) Assay for matrix metalloproteinase-3 (MMP3) using HepaRG (AID 2283519). The procedure, abridged: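 HepaRG cells (~100,000/well) in serum-free induction medium were dosed in duplicate for 48 h with an 8-point half-log series from 100 uM, 0.5% DMSO. MMP3 mRNA was quantified by Fluidigm TaqMan qRT-PCR, normalized to three housekeeping genes.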

Read-out in experiment [5]: Paternally Expressed 10 (PEG10), PEG10 (gene 23089)
Kind of experiment: LTEA_HepaRG_PEG10: Life Technologies and Expression Analysis (LTEA) Assay for Paternally Expressed 10 (PEG10) using HepaRG (AID 2283520). The method, boiled down: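 HepaRG, 48 h post-plating → serum-free induction medium → 48 h chemical exposure (duplicate, 8-pt, max 100 uM, half-log, 0.5% DMSO) → lysis in RLT → TaqMan qRT-PCR for PEG10, ACTB/GAPDH/POLR2A normalisation.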

Read-out in experiment [6]: Protein phosphatase 2A (PPP2R4), PTPA (gene 5524)
Description: LTEA_HepaRG_PPP2R4: Life Technologies and Expression Analysis (LTEA) Assay for Protein phosphatase 2A (PPP2R4) using HepaRG (AID 2283522). The method, boiled down:
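Readout is PPP2R4 transcript level by microfluidic qRT-PCR after 48 h chemical treatment of human HepaRG liver cells. Concentrations spanned 100 uM downward in half-log steps; gain or loss of signal was fitted relative to DMSO.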

Read-out in experiment [7]: Phosphatase and tensin (PTEN), PTEN (gene 5728)
Kind of experiment: LTEA_HepaRG_PTEN: Life Technologies and Expression Analysis (LTEA) Assay for Phosphatase and tensin (PTEN) using HepaRG (AID 2283523). The method, boiled down:
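HepaRG cells, 48 h after plating, exposed in duplicate for 48 h in serum-free induction medium to 8 half-log concentrations up to 100 uM (0.5% DMSO). PTEN mRNA by qRT-PCR, normalized to ACTB, GAPDH, POLR2A; bidirectional fit versus DMSO.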

Read-out in experiment [8]: solute carrier (SLC22A1), SLC22A1 (gene 6580)
Kind of experiment: LTEA_HepaRG_SLC22A1: Life Technologies and Expression Analysis (LTEA) Assay for solute carrier (SLC22A1) using HepaRG (AID 2283524). The method, boiled down: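 Differentiated human HepaRG cells in serum-free induction medium, exposed 48 h in duplicate to 8-point half-log series from 100 µM top in 0.5% DMSO. SLC22A1 mRNA by TaqMan qRT-PCR normalized to ACTB, GAPDH, POLR2A; bidirectional fit versus DMSO.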

Read-out in experiment [9]: NAD(P)H dehydrogenase [quinone] 1 (NQO1), NQO1 (gene 1728)
Description: LTEA_HepaRG_NQO1: Life Technologies and Expression Analysis (LTEA) Assay for NAD(P)H dehydrogenase [quinone] 1 (NQO1) using HepaRG (AID 2283526). The method, boiled down: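 HepaRG, 48 h post-plating → serum-free induction medium → test chemical 48 h (duplicate, 100 uM top, half-log x8, 0.5% DMSO) → RNA isolation → qRT-PCR, ACTB/GAPDH/POLR2A normalization; bidirectional curve fit vs DMSO baseline.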

Read-out in experiment [10]: Nuclear factor erythroid 2-related factor 2 (Homo sapiens) (UniProt Q16236)
Description: LTEA_HepaRG_NFE2L2: Life Technologies and Expression Analysis (LTEA) Assay for Nuclear factor erythroid 2-related factor 2 (NFE2L2) Transcription Factor using HepaRG (AID 2283527).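 On outcome: TaqMan qRT-PCR transcript level normalised to ACTB GAPDH and POLR2A housekeeping genes.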 The procedure, abridged: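 Differentiated human HepaRG cells, serum-free induction medium, exposed 48 h in duplicate to eight half-log concentrations up to 100 uM in 0.5% DMSO. NFE2L2 mRNA by Fluidigm TaqMan qRT-PCR, normalised to ACTB, GAPDH, POLR2A; bidirectional change versus DMSO.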

Read-out in experiment [11]: succinate dehydrogenase complex iron sulfur subunit B (SDHB), SDHB (gene 6390)
Description: LTEA_HepaRG_SDHB: Life Technologies and Expression Analysis (LTEA) Assay for succinate dehydrogenase complex iron sulfur subunit B (SDHB) using HepaRG (AID 2283528). The method, boiled down: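 Readout is SDHB transcript level by qRT-PCR, normalised to three housekeeping genes and fitted bidirectionally against 0.5% DMSO vehicle. Human HepaRG cells were treated for 48 h at up to 100 uM.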

Read-out in experiment [12]: Signal transducer and activator of transcription 3 (Homo sapiens) (UniProt P40763)
Kind of experiment: LTEA_HepaRG_STAT3: Life Technologies and Expression Analysis (LTEA) Assay for Signal transducer and activator of transcription (STAT3) using HepaRG (AID 2283529). The procedure, abridged: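 Differentiated HepaRG cells, serum-free induction medium, dosed 48 h in duplicate, 8 half-log concentrations from 100 uM in 0.5% DMSO. STAT3 mRNA by qRT-PCR, normalised to ACTB, GAPDH, POLR2A; bidirectional fit versus DMSO.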

Read-out in experiment [13]: solute carrier (SLCO1B1), SLCO1B1 (gene 10599)
Description: LTEA_HepaRG_SLCO1B1: Life Technologies and Expression Analysis (LTEA) Assay for solute carrier (SLCO1B1) using HepaRG (AID 2283530). The method, boiled down:
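Gain or loss of SLCO1B1 mRNA is fitted against the 0.5% DMSO vehicle in human HepaRG liver cells treated 48 h at up to 100 uM in half-log steps. Expression comes from qRT-PCR normalized to endogenous controls.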

Read-out in experiment [14]: sulfotransferase 2A1 (SULT2A1), SULT2A1 (gene 6822)
Description: LTEA_HepaRG_SULT2A1: Life Technologies and Expression Analysis (LTEA) Assay for sulfotransferase 2A1 (SULT2A1) using HepaRG (AID 2283531). The procedure, abridged: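 Cells were plated and cultured 48 h, switched to serum-free induction medium, then dosed in duplicate for 48 h (8 concentrations, max 100 uM). RNA was isolated and SULT2A1 expression measured by qRT-PCR; gain or loss of signal fitted relative to DMSO.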

Read-out in experiment [15]: Transforming Growth Factor (TGFB1), TGFB1 (gene 7040)
Description: LTEA_HepaRG_TGFB1: Life Technologies and Expression Analysis (LTEA) Assay for Transforming Growth Factor (TGFB1) Transporter using HepaRG (AID 2283533). The method, boiled down: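 Expression change of TGFB1 in human HepaRG cells is measured after a 48 h chemical exposure, up to 100 uM in 0.5% DMSO vehicle. Curves are fitted in both directions relative to the DMSO baseline.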

Read-out in another experiment: TIMP1, TIMP1 (gene 7076)
Description: LTEA_HepaRG_TIMP1: Life Technologies and Expression Analysis (LTEA) Assay for TIMP1 using HepaRG (AID 2283534).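 Further: TaqMan qRT-PCR signal normalized to ACTB GAPDH and POLR2A housekeeping genes.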 The method, boiled down:
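We dosed human liver HepaRG cultures for 48 hours with up to 100 uM test chemical and measured TIMP1 expression by qRT-PCR. Activity in either direction is fitted relative to the 0.5% DMSO vehicle.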

Read-out in another experiment: MYC, MYC (gene 4609)
Kind of experiment: LTEA_HepaRG_MYC: Life Technologies and Expression Analysis (LTEA) Assay for MYC using HepaRG (AID 2283518). The procedure, abridged: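 Cells are thawed, plated and cultured 48 h, then treated for 48 h with test chemicals (eight half-log concentrations from 100 uM, 0.5% DMSO vehicle). RNA is isolated and MYC expression quantified by qRT-PCR against three housekeeping genes.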

Read-out in experiment [16]: Nuclear factor NF-kappa-B p105 subunit (Homo sapiens) (UniProt P19838)
Kind of experiment: LTEA_HepaRG_NFKB1: Life Technologies and Expression Analysis (LTEA) Assay for Nuclear Factor Kappa B Subunit 1 (NFKB1) using HepaRG (AID 2283521).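 Further: TaqMan qRT-PCR transcript normalised to ACTB GAPDH and POLR2A housekeeping genes.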 The procedure, abridged:
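HepaRG, 48 h exposure; 8-pt half-log series from 100 uM in 0.5% DMSO; duplicates. Readout: NFKB1 mRNA by qRT-PCR (Fluidigm arrays), housekeeping-normalized. Gain/loss fit vs DMSO baseline.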

Read-out in experiment [17]: Transforming Growth Factor (TGFA), TGFA (gene 7039)
Description: LTEA_HepaRG_TGFA: Life Technologies and Expression Analysis (LTEA) Assay for Transforming Growth Factor (TGFA) using HepaRG (AID 2283532). The method, boiled down:
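Differentiated HepaRG cells exposed 48 hours in serum-free induction medium, 0.5% DMSO vehicle, 8-point half-log series from 100 uM, in duplicate. TGFA mRNA by TaqMan qRT-PCR, normalised to ACTB, GAPDH, POLR2A; bidirectional fit versus DMSO.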

Structures are written as SMILES. Calls of active or inactive are those of the source. How the source made its calls: active means hit-call score of the fitted dose curve at least 0.9, where 1 is the maximum; inactive means score below 0.9.

From PubChem BioAssay (EPA / NIEHS) come the findings set out here.

Nuclear factor erythroid 2-related factor 2 (Homo sapiens), sequence (Q16236 whole entry, looked up): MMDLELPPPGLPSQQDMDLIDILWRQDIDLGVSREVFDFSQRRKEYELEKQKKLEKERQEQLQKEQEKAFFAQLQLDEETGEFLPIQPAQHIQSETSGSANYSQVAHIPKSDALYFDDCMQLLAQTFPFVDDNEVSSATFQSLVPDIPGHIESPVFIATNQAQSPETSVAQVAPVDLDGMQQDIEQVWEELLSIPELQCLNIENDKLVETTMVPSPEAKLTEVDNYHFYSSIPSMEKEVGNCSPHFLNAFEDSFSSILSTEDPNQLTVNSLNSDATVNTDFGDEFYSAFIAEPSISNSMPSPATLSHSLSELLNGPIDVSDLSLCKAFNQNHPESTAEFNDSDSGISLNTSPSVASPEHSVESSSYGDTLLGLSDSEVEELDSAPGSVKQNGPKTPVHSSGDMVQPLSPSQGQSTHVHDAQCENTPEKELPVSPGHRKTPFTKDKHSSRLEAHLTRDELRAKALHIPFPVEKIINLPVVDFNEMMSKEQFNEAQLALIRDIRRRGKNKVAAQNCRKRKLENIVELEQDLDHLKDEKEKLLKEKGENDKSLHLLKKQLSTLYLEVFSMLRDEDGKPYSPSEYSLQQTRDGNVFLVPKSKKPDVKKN
Signal transducer and activator of transcription 3 (Homo sapiens), sequence (P40763 whole entry, looked up): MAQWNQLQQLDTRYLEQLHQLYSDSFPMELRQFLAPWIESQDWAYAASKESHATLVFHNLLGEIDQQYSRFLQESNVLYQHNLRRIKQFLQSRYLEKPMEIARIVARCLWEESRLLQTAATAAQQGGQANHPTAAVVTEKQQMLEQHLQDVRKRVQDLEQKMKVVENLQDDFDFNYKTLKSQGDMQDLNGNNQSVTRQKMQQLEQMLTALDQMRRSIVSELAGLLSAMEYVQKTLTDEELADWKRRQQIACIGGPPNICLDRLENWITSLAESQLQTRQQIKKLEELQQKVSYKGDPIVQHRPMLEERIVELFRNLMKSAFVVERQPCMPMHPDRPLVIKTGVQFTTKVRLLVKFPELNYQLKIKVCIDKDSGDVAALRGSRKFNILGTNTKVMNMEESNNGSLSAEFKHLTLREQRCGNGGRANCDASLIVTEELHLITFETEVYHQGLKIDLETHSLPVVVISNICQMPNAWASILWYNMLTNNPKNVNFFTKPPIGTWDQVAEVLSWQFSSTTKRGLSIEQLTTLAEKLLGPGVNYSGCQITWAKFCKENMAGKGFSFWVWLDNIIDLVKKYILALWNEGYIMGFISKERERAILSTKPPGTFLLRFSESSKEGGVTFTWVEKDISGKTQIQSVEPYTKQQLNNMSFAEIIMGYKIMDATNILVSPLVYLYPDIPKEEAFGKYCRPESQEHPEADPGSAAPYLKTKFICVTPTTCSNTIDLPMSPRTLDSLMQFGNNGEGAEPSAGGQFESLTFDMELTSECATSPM
Nuclear factor NF-kappa-B p105 subunit (Homo sapiens), sequence (P19838 whole entry, looked up): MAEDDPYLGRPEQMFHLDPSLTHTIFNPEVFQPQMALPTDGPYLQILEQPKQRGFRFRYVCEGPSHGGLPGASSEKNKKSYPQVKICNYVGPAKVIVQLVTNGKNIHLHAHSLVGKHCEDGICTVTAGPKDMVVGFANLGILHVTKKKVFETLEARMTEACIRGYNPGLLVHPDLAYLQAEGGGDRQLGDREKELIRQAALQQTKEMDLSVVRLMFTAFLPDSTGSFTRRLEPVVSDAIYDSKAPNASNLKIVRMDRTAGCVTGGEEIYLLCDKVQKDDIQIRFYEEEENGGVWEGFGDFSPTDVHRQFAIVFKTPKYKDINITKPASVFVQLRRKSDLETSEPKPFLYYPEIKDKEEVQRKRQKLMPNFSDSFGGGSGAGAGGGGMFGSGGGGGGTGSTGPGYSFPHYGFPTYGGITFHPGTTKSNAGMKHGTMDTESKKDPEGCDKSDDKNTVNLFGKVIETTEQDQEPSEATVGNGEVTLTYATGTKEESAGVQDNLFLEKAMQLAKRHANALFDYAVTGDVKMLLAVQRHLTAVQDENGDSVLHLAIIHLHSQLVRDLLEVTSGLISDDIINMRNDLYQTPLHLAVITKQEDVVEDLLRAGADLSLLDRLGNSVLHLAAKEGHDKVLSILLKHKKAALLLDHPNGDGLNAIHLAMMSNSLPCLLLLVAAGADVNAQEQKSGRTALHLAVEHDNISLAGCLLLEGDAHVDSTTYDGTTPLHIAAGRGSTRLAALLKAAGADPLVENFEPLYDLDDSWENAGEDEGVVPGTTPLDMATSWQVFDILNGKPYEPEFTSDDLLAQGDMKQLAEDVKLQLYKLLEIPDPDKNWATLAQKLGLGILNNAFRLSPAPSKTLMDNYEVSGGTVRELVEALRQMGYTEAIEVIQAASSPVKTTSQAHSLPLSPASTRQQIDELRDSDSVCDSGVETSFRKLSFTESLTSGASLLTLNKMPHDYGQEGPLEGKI

Regarding `CCN(Cc1cccc(S(=O)(=O)O)c1)c1ccc(C(=C2C=CC(=[N+](CC)Cc3cccc(S(=O)(=O)O)c3)C=C2)c2ccccc2S(=O)(=O)[O-])cc1`, the call in experiment [1], in [2], in experiment [3], in experiment [4], in [5] and in experiment [6] was inactive. Further, the molecule was called inactive in experiment [7], in [8], in experiment [9], in experiment [10], in experiment [11] and in [12]. Moreover, the outcome is “inactive” in experiment [13]; “inactive” in experiment [14]; “inactive” in [15]; “inactive” in the experiment with TIMP1, TIMP1 (gene 7076).

Take `Cc1cc(F)ccc1-c1cc(N2CC[C@@H](O)[C@H]2CO)ncc1N(C)C(=O)C(C)(C)c1cc(C(F)(F)F)cc(C(F)(F)F)c1`: the concentration at half-maximal activity (AC50) (as a rule, the midpoint of the concentration-response curve, whichever way the signal moves) in experiment [1] was 48.8 µM (active); in [2], 9.28 µM (active); in the experiment with MYC, MYC (gene 4609), 17.3 µM (active); in [6], 21.5 µM (active); in experiment [7], 66.4 µM (active); in experiment [8], 20.7 µM (active). In addition, the AC50 in experiment [9] was 79.8 µM (active); in [10], 11.5 µM (active); in experiment [11], 75.1 µM (active); in [13] it was 12.9 µM (active); in experiment [14], 24.7 µM (active); in [17], 23.6 µM (active). Also, in experiment [15], the AC50 was 19.3 µM (active). The outcome in experiment [4] is “inactive”; in experiment [5] it was “inactive”; in experiment [16], “inactive”; in experiment [12], “inactive”; in the experiment with TIMP1, TIMP1 (gene 7076), “inactive”.

For the molecule `Cc1occc1C(=O)Nc1ccc(C(=O)N2CCC(F)(F)/C(=C\C(=O)N3CCC(N4CCCCC4)CC3)c3ccccc32)cc1`, the AC50 in [1] was 31.2 µM (active); in experiment [2] it was 31.2 µM (active); in [5], 48 µM (active); in [8], 32.2 µM (active). The outcome is “inactive” in [3]; “inactive” with MYC, MYC (gene 4609); “inactive” in experiment [4]; “inactive” in [16]; “inactive” in experiment [6]; “inactive” in [7]. Further, the result in [9], in experiment [10], in experiment [11], in [13], in [14] and in [15] was inactive. Further, in the experiment with TIMP1, TIMP1 (gene 7076), the outcome was inactive.
